According to PubChem BioAssay:
Active and inactive are the calls of the source.

Tests used:
[1] = anti-His antibody binders, primary screen, artefact control for SMM control protein annotation, biochemical, small-molecule microarray, 635 nm fluorescence (AID 1128); conditions: anti-His Alexa647 antibody binding, higher = more signal;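 further: score merges feature fluorescence with signal-to-noise for each printed compound spot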
[2] = test system: Human papillomavirus type 1a E7 protein (residues 1-88); assay: HPV1a E7 small-molecule binders, primary screen, biochemical, small-molecule microarray, residues 1-88, 635 nm (AID 1129); conditions: small-molecule microarray binding, fluorescence 635 nm; higher = more signal
[3] = target: Focal adhesion kinase 1 (Homo sapiens) (UniProt Q05397); assay: small-molecule microarray binders of FAK, primary screen, biochemical, 635/667 nm fluorescence, BSA, DTT (AID 1130); conditions: PTK2 binding, 635 nm fluorescence, higher = more signal;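 further: composite of spot emission at 667 nm and signal to noise over triplicate slides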
Sequence of Focal adhesion kinase 1 (Homo sapiens) (Q05397 whole entry, looked up): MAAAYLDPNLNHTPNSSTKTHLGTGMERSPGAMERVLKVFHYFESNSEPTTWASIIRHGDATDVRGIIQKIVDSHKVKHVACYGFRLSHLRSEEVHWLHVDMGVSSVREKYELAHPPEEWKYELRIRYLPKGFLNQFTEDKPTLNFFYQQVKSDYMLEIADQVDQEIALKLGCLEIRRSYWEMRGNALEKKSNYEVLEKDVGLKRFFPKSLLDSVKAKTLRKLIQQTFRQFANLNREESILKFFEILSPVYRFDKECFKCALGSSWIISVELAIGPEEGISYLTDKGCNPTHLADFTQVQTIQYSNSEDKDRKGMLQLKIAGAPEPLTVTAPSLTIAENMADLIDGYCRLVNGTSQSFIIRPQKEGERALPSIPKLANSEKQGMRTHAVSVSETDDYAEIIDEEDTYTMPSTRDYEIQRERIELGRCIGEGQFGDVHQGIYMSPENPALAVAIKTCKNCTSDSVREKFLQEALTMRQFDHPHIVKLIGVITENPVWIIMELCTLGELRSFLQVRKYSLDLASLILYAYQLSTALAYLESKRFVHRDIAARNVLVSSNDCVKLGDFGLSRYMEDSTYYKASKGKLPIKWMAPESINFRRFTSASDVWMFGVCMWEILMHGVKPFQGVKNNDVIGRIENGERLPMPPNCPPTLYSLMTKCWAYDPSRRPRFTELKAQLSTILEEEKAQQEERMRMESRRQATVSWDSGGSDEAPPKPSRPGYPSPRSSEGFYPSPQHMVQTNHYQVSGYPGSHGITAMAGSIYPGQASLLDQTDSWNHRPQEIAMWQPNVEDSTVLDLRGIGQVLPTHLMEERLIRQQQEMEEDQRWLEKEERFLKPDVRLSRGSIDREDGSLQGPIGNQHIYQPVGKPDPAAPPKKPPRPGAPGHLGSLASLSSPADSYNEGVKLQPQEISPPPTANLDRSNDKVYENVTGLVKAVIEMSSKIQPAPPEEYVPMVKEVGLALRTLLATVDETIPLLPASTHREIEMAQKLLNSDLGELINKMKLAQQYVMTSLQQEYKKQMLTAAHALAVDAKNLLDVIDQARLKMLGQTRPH

[4] = test system: Fibrinogen (Alexa647-labelled); assay: fibrinogen binders on compound microarrays, profiling panel, artefact control for SMM control-protein annotation, biochemical, small-molecule microarray, 635/667 nm fluorescence (AID 1131); conditions: fibrinogen-A647 binding fluorescence, higher = more signal;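 further: z-score merges 667 nm fluorescence with per-spot signal-to-noise over triplicate slides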
[5] = target: Follistatin (Homo sapiens) (UniProt P19883); assay: follistatin binders on small-molecule microarrays, primary screen, biochemical, small-molecule microarray, 635/667 nm fluorescence (AID 1132); conditions: FST binding, 635 nm fluorescence, higher = more signal
Sequence of Follistatin (Homo sapiens) (P19883 whole entry, looked up): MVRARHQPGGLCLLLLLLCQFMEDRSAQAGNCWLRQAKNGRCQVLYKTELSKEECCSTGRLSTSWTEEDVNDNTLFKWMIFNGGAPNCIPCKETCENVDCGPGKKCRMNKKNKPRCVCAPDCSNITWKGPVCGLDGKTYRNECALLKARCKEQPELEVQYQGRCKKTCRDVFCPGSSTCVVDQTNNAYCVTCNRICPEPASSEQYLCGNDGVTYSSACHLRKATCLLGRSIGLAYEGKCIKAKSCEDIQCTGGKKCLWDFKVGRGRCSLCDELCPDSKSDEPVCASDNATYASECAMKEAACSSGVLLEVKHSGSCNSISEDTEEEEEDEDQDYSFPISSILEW

[6] = target: Fibroblast growth factor 2 (Homo sapiens) (UniProt P09038); assay: FGF2 binders on small-molecule microarrays, primary screen, biochemical, small-molecule microarray, 635/667 nm fluorescence (AID 1133); conditions: small-molecule microarray binding, FGF2, fluorescence 635/667; higher = more signal
Sequence of Fibroblast growth factor 2 (Homo sapiens) (P09038 whole entry, looked up): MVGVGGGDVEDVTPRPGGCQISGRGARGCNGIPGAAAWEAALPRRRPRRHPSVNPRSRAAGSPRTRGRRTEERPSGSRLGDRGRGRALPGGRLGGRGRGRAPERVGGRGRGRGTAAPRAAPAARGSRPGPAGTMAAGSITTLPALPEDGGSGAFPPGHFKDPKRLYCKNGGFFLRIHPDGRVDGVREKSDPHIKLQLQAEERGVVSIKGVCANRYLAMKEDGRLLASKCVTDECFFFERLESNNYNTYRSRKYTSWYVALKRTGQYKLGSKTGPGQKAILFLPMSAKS

[7] = mitochondrial membrane potential change in A549 cells, profiling panel, cell-based, JC-1 fluorescence, basal, 24 h, 100 nL (AID 1138); conditions: higher = more signal;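 further: A549 lung adenocarcinoma cells under basal conditions with no added stimulus; test concentration not given here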
[8] = test system: Lefty1; assay: Lefty1 binders on small-molecule microarrays, primary screen, biochemical, small-molecule microarray, 635/667 nm fluorescence (AID 1139); conditions: small-molecule microarray binding, fluorescence 635/667; higher = more signal
[9] = test system: wheat germ agglutinin (Triticum aestivum), Alexa647-labelled; assay: wheat germ agglutinin binders on compound microarrays, profiling panel, artefact control for SMM control-protein annotation, biochemical, small-molecule microarray, 635/667 nm fluorescence (AID 1140); conditions: WGA-A647 binding, 635 nm fluorescence, higher = more signal;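 further: score merges 667 nm feature emission with signal to noise over triplicate slides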
[10] = target: Luciferin 4-monooxygenase (Photinus pyralis) (UniProt P08659); assay: firefly luciferase enzyme inhibitors, primary screen, biochemical, luminescence, purified enzyme, 2006 set (AID 1141); conditions: SteadyGlo luminescence, 30 min, higher = more signal, called active from +8 up or from −8 down;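 further: cell-free assay with purified firefly luciferase at 100 ng per well in PBS; test concentration not given here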
Sequence of Luciferin 4-monooxygenase (Photinus pyralis) (P08659 whole entry, looked up): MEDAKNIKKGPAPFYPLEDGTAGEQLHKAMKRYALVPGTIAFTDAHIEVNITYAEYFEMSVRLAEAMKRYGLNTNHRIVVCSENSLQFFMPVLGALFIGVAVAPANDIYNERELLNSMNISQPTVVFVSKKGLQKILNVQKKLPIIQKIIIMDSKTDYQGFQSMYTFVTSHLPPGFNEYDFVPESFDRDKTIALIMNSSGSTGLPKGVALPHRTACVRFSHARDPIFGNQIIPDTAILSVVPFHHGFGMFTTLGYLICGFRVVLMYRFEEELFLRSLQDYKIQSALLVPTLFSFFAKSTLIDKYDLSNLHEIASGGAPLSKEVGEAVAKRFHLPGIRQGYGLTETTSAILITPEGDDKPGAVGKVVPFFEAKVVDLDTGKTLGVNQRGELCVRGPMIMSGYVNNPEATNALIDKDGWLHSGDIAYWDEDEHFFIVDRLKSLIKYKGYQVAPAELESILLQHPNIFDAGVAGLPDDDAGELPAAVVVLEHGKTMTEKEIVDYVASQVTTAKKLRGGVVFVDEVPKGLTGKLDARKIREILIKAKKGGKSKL

Compound	composite z-score [1]	composite z-score [2]	composite z-score [3]	composite z-score [4]	composite z-score [5]	composite z-score [6]	z-score [7]	composite z-score [8]	composite z-score [9]	z-score [10]
CN(C)CCCCCCNC(=O)[C@@H]1C[C@@H]2C(=O)NCC(=O)N2[C@@H]1c1cccc(OCCO)c1	2.96	1.28	0.446	0.232	1.34	0.826	0.295	1.36	-0.0165	-0.791 (inactive)
CCN(CC)c1ccc(N2CC=CC34O[C@@H]5C=CCOC(=O)[C@@H]5[C@H]3C(=O)N(CCCCCO)[C@@H]4C2=O)cc1 (stereo not given in full)	3.37	-0.959	-0.0973	-1.59	-0.915	-0.551	1.24	-0.439	-0.559	-0.439 (inactive)
COC(=O)[C@@]1(Cc2ccccc2)[C@H]2c3cc(C(=O)N(C)C)n(Cc4cc(F)c(F)c(F)c4)c3C[C@H]2CN1C(=O)c1ccccc1	2.19	1.22	0.692	0.832	0.83	-0.311	-0.322	-0.807	0.418	1.78 (inactive)
CC(=O)NCCCC[C@@H]1NC(=O)[C@@H]2C[C@H](C(=O)NCCCCCC[N+](C)(C)C)[C@H](c3cccc(OCCO)c3)N2C1=O	2.89	1.17	0.202	0.416	1.39	1.69	-0.972	1.26	0.548	0.364 (inactive)
CC(C)(C)OC(=O)CC[C@]1(C(=O)NCC(O)CO)N=C(c2ccc(OCCCO)cc2)O[C@H]1c1ccccc1CN=[N+]=[N-] (stereo not given in full)	2.31	0.705	-0.0371	1.03	0.662	0.703	-0.101	-0.637	0.959	-0.718 (inactive)
CC(C)N1C(=O)c2ccccc2[C@](C)(C(=O)NC2CC2)[C@@H]1c1ccc(CO)cc1	1.58	0.875	-0.118	0.803	1.12	0.507	0.378	0.0517	0.497	1.34 (inactive)
C=CC[C@@]1(C(=O)NCCN2CCOCC2)N=C(c2ccc(OCCCO)cc2)O[C@@H]1c1ccccc1CN=[N+]=[N-]	2.83	1.23	0.269	0.216	0.898	-0.224	0.127	-0.0903	1	-3.74 (inactive)
COC(=O)[C@@]1(Cc2ccc(F)cc2)[C@H]2c3cc(C(=O)N4CCCC4)n(Cc4ccc(Cl)c(C(F)(F)F)c4)c3C[C@H]2CN1C(=O)c1ccccc1	2.45	1.23	0.777	1.01	1.08	-0.716	0.815	-0.862	1.22	1.18 (inactive)
O=C1C2C=CC(C(O)c3ccc(-c4ccccc4)s3)N(Nc3ccccc3F)C2C(=O)N1c1ccccc1 (stereo not given)	1.29	1.21	0.816	0.997	1.18	1.16	-1.12	0.133	0.994	-0.324 (inactive)
C=CCC(OC(C)=O)[C@@H]1[C@@H](N(Cc2ccc(-c3cccc(C(F)(F)F)c3)o2)C(=O)Cc2ccc(OC)cc2)c2cc(OCCCO)ccc2N1C(=O)Cc1ccc(OC)cc1 (stereo not given in full)	-0.381	-1.04	-0.127	-1.31	0.544	0.283	0.212	-0.0334	0.0267	0.781 (inactive)
COc1ccc([Si](C)(C)[C@H]2[C@H](CC(=O)N3CCC[C@H]3CO)O[C@@]3(C(=O)N(c4ccccc4)c4ccccc43)[C@@H]2C)cc1	0.318	0.0005	0.223	-0.445	0.813	0.441	0.16	0.992	0.0807	0.72 (inactive)
OCCCc1cc[n+](Cc2cccc(OC(F)(F)F)c2)cc1	1.62	1.01	0.917	0.315	1.18	0.58	-0.672	0.714	0.889	1.14 (inactive)
C=C(C)[C@@H]1CC=C(C(O)C2C=CC3C(=O)N(Cc4ccccc4)C(=O)C3N2n2cnnc2)CC1 (stereo not given in full)	-0.087	-0.124	0.0147	0.818	0.507	-0.759	-1.11	0.551	1.19	1.67 (inactive)
COc1ccc(C#Cc2ccc3c(c2)[C@]2(C(=O)N3)[C@H](C(=O)N3CCN(c4ncccn4)CC3)[C@H]3C(=O)O[C@H](c4ccccc4)[C@H](c4ccccc4)N3[C@@H]2c2ccc(O)cc2)cc1	0.658	1.2	0.392	0.972	1.2	0.485	-0.799	0.884	0.4	-0.374 (inactive)
O=C1O[C@H](c2ccccc2)[C@H](c2ccccc2)N2[C@H]1[C@@H](C(=O)NC[C@H](O)c1ccccc1)[C@]1(C(=O)Nc3ccc(C#CC4=CCCCC4)cc31)[C@H]2c1ccc(O)cc1	1.86	1.17	0.191	0.826	1.35	1.59	-1.38	0.82	0.331	-1.5 (inactive)
CN(C)CCCC[C@@H]1NC(=O)[C@@H]2C[C@H](C(=O)NCc3ccc(F)cc3)[C@H](c3cccc(OCCO)c3)N2C1=O	0.654	0.68	0.0978	0.909	1.41	1.96	0.591	1.11	-0.0486	-0.579 (inactive)
COCCn1c(C(=O)N2CCCC2)cc2c1C[C@H]1CN(C(=O)c3ccccc3)[C@@](Cc3ccc(OC)cc3)(C(=O)OC)[C@@H]21	2.34	1.02	1.89	0.632	0.417	-0.552	0.766	-0.0277	1.06	0.438 (inactive)
